Experimental data reported in PubChem BioAssay (NCATS).
Values joined by “and” are separate entries in the source; they are usually repeats but may differ in a detail not shown here. Identical values can stand only once. A number with no mark means an inactive call. Inconclusive results are not listed. A call without a number means that no potency is given here. Active and inactive are the calls of the source. Unless noted, calls follow the shape of the full dose curve.

Assays:
[1] = target: Bile acid receptor (Homo sapiens) (UniProt Q96RI1); assay: qHTS assay for small molecule agonists of farnesoid X receptor signaling (AID 588527); settings: HEK293T FXR-UAS-bla, beta-lactamase ratio, 16 h; activation: stronger effect = higher value; also: series mostly up to about 77 µM
Sequence of Bile acid receptor (Homo sapiens) (Q96RI1 whole entry, looked up): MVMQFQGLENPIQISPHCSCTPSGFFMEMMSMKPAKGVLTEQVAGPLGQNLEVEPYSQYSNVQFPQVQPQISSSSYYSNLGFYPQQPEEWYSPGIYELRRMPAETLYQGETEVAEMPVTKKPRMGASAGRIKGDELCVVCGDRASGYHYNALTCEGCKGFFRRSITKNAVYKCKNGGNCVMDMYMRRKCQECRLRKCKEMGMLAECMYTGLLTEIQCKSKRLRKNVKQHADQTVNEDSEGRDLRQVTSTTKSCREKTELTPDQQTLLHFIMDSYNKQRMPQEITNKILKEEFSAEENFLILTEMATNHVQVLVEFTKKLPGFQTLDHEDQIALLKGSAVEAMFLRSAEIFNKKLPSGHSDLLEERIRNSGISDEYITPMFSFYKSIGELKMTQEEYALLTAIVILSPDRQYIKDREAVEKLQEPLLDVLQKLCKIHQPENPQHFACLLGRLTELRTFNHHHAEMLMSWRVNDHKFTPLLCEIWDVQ
Method in brief: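 Quantitative HTS used FXR-UAS-bla HEK293T cells with 16 h compound incubation at 37 C. EC50 values came from concentration-response curves normalized to chenodeoxycholic acid.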

[2] = target: Peroxisome proliferator-activated receptor delta (Homo sapiens) (UniProt Q03181); assay: qHTS assay for small molecule agonists of peroxisome proliferator-activated receptor delta signaling (AID 588534)
Sequence of Peroxisome proliferator-activated receptor delta (Homo sapiens) (Q03181 whole entry, looked up): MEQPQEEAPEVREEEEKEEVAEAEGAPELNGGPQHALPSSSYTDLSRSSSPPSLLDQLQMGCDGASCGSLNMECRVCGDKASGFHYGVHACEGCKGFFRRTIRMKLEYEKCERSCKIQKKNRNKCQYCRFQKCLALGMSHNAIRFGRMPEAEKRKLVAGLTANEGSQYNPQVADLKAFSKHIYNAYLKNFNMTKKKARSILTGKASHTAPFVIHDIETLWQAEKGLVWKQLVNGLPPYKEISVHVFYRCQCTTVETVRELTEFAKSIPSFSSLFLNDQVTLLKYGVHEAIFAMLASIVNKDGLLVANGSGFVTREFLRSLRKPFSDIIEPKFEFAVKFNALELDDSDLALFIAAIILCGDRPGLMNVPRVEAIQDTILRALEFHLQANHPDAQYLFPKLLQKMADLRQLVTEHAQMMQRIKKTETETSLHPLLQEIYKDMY
Method in brief: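 EC50 and efficacy values derive from Hill fits of a concentration series in a beta-lactamase reporter cell assay. Exposure is 18 hrs at 37 C, with CCF4 fluorescence as the readout.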

[3] = target: Voltage-gated inwardly rectifying potassium channel KCNH2 (Homo sapiens) (UniProt Q12809); assay: qHTS Assay for Small Molecule Inhibitors of the Human hERG Channel Activity (AID 588834; active = well fitted curve in the direction sought with a large enough effect; an effect the other way counts as inactive or inconclusive;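 also: top concentration of the series differs between compounds; lower thallium flux fluorescence means stronger hERG block; nearly all actives have a fitted effect of over 50% in size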)
Sequence of Voltage-gated inwardly rectifying potassium channel KCNH2 (Homo sapiens) (Q12809 whole entry, looked up): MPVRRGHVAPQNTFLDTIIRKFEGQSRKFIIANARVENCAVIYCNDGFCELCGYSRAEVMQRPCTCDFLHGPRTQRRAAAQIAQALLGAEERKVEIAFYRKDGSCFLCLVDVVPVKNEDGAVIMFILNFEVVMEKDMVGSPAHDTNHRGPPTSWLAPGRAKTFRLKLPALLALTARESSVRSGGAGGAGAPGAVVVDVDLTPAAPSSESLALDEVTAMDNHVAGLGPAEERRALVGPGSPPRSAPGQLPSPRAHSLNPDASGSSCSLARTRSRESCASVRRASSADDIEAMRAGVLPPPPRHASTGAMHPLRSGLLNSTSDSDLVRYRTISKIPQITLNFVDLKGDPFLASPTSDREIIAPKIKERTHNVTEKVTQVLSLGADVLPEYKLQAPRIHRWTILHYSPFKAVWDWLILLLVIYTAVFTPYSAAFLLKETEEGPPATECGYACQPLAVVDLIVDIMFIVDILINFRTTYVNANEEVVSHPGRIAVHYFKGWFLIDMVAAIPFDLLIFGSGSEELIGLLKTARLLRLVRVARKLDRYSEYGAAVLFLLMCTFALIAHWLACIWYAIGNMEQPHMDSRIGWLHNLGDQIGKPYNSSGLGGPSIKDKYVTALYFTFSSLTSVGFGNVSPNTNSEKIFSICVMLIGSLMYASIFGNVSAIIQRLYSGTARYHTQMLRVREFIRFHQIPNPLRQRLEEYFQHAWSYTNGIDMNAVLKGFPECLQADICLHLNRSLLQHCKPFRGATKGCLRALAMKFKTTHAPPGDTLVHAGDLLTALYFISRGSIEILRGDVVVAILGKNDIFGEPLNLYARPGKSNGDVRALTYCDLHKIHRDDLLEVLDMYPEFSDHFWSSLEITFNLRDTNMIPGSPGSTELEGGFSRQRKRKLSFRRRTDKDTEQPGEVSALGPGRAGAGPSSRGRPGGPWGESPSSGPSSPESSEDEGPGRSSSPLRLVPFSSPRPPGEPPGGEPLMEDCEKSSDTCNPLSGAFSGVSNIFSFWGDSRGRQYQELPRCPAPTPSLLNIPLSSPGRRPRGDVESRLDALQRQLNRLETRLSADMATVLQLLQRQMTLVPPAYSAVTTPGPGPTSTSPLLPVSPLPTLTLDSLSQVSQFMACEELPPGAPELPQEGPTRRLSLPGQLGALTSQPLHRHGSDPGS
Method in brief: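 Step 1: BacMam hERG transduction of U2OS, 4 hrs RT. Step 2: overnight 37 °C, plate 2000 cells/well, 4 hr. Step 3: FluxOR load, compound 10 min, stimulate, read fluorescence.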

[4] = S16 Schwann cell PMP22 intronic element firefly luciferase assay (AID 624032; active = well fitted curve in the direction sought with a large enough effect; an effect the other way counts as inactive or inconclusive; also: series mostly up to about 58 µM; nearly all actives have a fitted effect of over 30% in size)
Method in brief: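 Rat S16 Schwann cells stably carrying firefly luciferase driven by a PMP22 intronic element, in 10% FBS, treated 24 h at 37 C. ONE-Glo luminescence normalized to PTC124 control and DMSO (0%); curves classed by r2, magnitude and activity.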

[5] = target: Nuclear receptor ROR-gamma (Homo sapiens) (UniProt P51449); assay: qHTS assay for small molecule antagonists of the retinoid-related orphan receptor gamma (ROR-gamma) signaling pathway (AID 651802; active = well fitted curve in the direction sought with a large enough effect; an effect the other way counts as inactive or inconclusive;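 also: CHO cells with doxycycline-induced ROR-gamma expression; luciferase reporter luminescence driven by ROR response element; series mostly up to about 92 µM; nearly all actives have a fitted effect of over 60% in size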)
Sequence of Nuclear receptor ROR-gamma (Homo sapiens) (P51449 whole entry, looked up): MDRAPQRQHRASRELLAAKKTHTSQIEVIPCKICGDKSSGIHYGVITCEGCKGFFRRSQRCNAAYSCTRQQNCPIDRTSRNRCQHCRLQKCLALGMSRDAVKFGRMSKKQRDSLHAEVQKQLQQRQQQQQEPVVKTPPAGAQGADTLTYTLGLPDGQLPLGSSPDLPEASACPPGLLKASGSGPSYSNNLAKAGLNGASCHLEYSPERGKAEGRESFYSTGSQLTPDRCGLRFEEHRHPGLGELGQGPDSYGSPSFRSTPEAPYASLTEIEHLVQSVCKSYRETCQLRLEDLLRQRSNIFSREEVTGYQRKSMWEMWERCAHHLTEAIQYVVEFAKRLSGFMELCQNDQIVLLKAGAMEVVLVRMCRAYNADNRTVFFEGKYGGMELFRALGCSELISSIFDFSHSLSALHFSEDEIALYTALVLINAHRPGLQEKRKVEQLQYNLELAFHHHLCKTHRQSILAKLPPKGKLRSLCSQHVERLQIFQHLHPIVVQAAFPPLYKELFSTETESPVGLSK
Method in brief: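 Doxycycline-induced reporter activity in engineered CHO cells (TET-inducible ROR, RORE-LUC) was measured by luminescence after 16hr compound exposure at 37C.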

[6] = target: Luciferin 4-monooxygenase (Photinus pyralis) (UniProt P08659); assay: Biochemical firefly luciferase enzyme assay for NPC (AID 624030; active = well fitted curve in the direction sought with a large enough effect; an effect the other way counts as inactive or inconclusive;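 also: purified P. pyralis luciferase at 10 nM with luciferin and ATP substrate; series mostly up to about 59 µM; nearly all actives have a fitted effect of over 70% in size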)
Sequence of Luciferin 4-monooxygenase (Photinus pyralis) (P08659 whole entry, looked up): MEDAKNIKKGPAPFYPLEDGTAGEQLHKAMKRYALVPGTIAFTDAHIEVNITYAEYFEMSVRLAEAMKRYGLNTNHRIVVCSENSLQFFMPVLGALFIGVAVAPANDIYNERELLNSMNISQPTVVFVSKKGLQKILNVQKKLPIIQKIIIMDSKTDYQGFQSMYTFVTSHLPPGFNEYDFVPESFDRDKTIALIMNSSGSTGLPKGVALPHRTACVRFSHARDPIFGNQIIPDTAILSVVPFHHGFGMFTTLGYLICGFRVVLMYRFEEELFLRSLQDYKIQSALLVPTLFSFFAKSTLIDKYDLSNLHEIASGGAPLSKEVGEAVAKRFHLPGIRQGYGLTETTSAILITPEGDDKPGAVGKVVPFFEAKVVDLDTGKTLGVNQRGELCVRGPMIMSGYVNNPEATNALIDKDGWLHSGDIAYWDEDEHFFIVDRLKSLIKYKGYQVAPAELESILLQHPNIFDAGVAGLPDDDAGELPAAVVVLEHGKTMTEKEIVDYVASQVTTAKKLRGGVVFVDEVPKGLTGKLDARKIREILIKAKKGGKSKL
Method in brief: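 Purified P. pyralis luciferase at 10 nM in 50 mM Tris Acetate (final), luminescence read within 5 minutes of enzyme addition to compounds. Activity normalised to PTC124 versus DMSO; concentration-response curves classed by r2, magnitude and activity.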

[7] = target: Thyroid hormone receptor beta (Homo sapiens) (UniProt P10828); assay: qHTS assay for small molecule agonists of thyroid hormone receptor beta signaling (AID 588545)
Sequence of Thyroid hormone receptor beta (Homo sapiens) (P10828 whole entry, looked up): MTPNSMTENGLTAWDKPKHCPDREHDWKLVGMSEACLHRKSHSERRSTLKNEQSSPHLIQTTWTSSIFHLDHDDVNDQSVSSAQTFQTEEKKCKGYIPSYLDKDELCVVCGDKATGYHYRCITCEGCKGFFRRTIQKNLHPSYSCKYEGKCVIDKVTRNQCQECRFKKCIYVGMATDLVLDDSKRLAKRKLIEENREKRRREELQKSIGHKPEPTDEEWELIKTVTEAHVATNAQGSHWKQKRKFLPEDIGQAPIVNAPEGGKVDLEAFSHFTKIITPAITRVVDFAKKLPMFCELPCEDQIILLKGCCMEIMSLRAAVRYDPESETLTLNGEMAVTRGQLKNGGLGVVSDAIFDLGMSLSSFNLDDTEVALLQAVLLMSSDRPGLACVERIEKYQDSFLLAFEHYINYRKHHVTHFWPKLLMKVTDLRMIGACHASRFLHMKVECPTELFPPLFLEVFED
Method in brief: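 Agonist activity was read as beta-lactamase CCF4 fluorescence (405 ex, 460/530 em), scaled between DMSO (0%) and 10 nM T3 (100%), then Hill-fitted for EC50 and efficacy. HEK 293 TR-UAS-bla cells in 2% charcoal/dextran FBS medium were exposed 18 h at 37 C.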

[8] = qHTS assay for small molecule activators of the p53 signaling pathway (AID 651743; active = well fitted activation curve with a large enough effect in the signal ratio, not every such curve was filed as active; the % refers to the signal ratio; also: series mostly up to about 92 µM); settings: HCT-116 p53RE-bla, beta-lactamase FRET ratio, 16 h; activation: stronger effect = higher value
Method in brief: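 Reporter: beta-lactamase driven by p53 response elements, stably integrated in HCT-116 cells. Cells seeded at 4,000/well, 5 h preincubation, compound (DMSO) 16 h at 37 C; B/G FRET substrate 2 h RT; fluorescence intensity read.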

[9] = qHTS assay for environmental chemicals that activate the Aryl hydrocarbon Receptor (AhR) signaling pathway (AID 651777; active = well fitted curve in the direction sought with a large enough effect; an effect the other way counts as inactive or inconclusive; also: nearly all actives have a fitted effect of over 15% in size); settings: 1A2-DRE human hepatoma cells, luciferase, 24 h; activation: stronger effect = higher value
Method in brief: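 1A2-DRE human hepatoma reporter line; 1,200 cells/well; cmpd or DMSO 24 h, 37 C/5% CO2; One-Glo 30 min RT; luciferase lum.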

[10] = target: Peroxisome proliferator-activated receptor alpha (Homo sapiens) (UniProt Q07869); assay: qHTS assay for small molecule agonists of the peroxisome proliferator-activated receptor alpha (PPARalpha) signaling pathway (AID 651778; active = well fitted curve in the direction sought with a large enough effect; an effect the other way counts as inactive or inconclusive); settings: PathHunter PPARalpha complementation, chemiluminescence, 6 h; max response: stronger effect = higher value
Sequence of Peroxisome proliferator-activated receptor alpha (Homo sapiens) (Q07869 whole entry, looked up, the tested form may be a part): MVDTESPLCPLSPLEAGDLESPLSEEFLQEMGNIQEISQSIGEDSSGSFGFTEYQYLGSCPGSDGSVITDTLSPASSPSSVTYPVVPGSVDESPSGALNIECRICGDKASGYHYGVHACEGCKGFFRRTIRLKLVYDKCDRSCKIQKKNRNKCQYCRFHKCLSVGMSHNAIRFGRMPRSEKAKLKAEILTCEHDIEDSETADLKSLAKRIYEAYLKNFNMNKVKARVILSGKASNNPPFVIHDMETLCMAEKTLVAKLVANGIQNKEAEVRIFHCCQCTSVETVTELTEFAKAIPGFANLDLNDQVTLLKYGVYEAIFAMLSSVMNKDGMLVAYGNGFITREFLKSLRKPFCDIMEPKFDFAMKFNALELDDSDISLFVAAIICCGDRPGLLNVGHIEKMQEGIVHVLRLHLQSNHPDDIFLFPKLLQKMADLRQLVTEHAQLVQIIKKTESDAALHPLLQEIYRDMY
Method in brief: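 Enzyme-fragment complementation assay in which ligand-bound PPARalpha translocates and forms an active enzyme that generates chemiluminescence. Cells were plated overnight, exposed to compound for 6 hr at 37 C, and then given detection reagent for 60 min at room temperature.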

[11] = qHTS assay for small molecule agonists of the antioxidant response element (ARE) signaling pathway measured by Nrf2-dependant transcriptional activity (AID 720636; active = well fitted curve in the direction sought with a large enough effect in the repeat runs; an effect the other way counts as inactive or inconclusive;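 also: HepG2 cells with an ARE-driven luciferase reporter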)
Method in brief: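 Cells: ARE-luc HepG2 with Nrf2-responsive luciferase. Medium contained 1% dialyzed FBS. Compound exposure lasted 16 hr at 37 C and 5% CO2, followed by ONE-Glo luciferase detection.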

[12] = qHTS assay for small molecule agonists of the antioxidant response element (ARE) signaling pathway measured by Nrf2-dependant transcriptional activity - cell viability counter screen (AID 720653; active = well fitted curve in the direction sought with a large enough effect in the repeat runs; an effect the other way counts as inactive or inconclusive; also: potency is read from the fitted curve at half-maximal effect); settings: ARE-bla HepG2 viability, CellTiter-Glo ATP luminescence, 16 h; max response: stronger effect = lower value
Method in brief: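 ARE-bla HepG2 cells treated with compounds for 16 h at 37C; this counter screen measures viability as intracellular ATP by CellTiter-Glo luminescence after 30 min at room temperature.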

[13] = qHTS assay for cell viability of HEK293 cells (AID 743288; active = well fitted curve in the direction sought with a large enough effect; an effect the other way counts as inactive or inconclusive; also: potency is read from the fitted curve at half-maximal effect; nearly all actives have a fitted effect of over 50% in size); settings: ATP luminescence (CellTiter-Glo), 18 h; max response: stronger effect = lower value
Method in brief: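 Viable-cell counts were inferred from luciferase-based ATP content in HEK293 cells seeded at 2,000/well, pre-incubated ≥5 h, then dosed with DMSO-solubilised compounds for 18 h at 37 C.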

[14] = qHTS assay for cell viability of the p53RE-bla HCT-116 cell line (AID 743292; active = well fitted curve in the direction sought with a large enough effect; an effect the other way counts as inactive or inconclusive; also: nearly all actives have a fitted effect of over 55% in size)
Method in brief: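 HCT-116 p53RE-bla cells seeded 4,000/well; 5 h at 37 C; compound (DMSO) added; 16 h at 37 C; CellTiter-Glo added, 30 min RT; luminescence read.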

[15] = qHTS assay for small molecule activators of the human pregnane X receptor (PXR) signaling pathway (AID 720659; call rule not given here)
[16] = target: Peroxisome proliferator-activated receptor gamma (Homo sapiens) (UniProt P37231); assay: qHTS assay for small molecule antagonists of peroxisome proliferator-activated receptor gamma signaling (AID 588537; active = well fitted inhibition curve with a large enough effect in the signal ratio, with a control signal flat, not every such curve was filed as active; the % refers to the signal ratio;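 also: reporter cells co-stimulated with 50 nM rosiglitazone agonist during compound treatment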)
Sequence of Peroxisome proliferator-activated receptor gamma (Homo sapiens) (P37231 whole entry, looked up): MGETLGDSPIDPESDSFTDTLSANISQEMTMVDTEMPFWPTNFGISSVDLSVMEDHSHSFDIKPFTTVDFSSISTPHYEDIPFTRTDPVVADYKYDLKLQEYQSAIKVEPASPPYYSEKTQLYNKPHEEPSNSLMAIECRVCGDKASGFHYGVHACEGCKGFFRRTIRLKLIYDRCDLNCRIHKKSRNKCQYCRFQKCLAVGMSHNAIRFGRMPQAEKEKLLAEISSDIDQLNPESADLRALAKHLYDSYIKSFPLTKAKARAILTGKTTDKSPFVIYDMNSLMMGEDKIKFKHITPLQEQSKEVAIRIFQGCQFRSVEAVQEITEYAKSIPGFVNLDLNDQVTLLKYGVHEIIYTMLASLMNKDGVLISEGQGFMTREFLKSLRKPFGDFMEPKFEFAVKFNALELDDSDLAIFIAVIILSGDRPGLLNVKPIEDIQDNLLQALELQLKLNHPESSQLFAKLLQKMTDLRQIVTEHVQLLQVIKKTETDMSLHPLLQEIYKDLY
Method in brief: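 Read-out: CCF4 fluorescence (ex 405, em 460/530 nm) after 2 h at RT. Cells were HEK293 carrying a UAS-bla reporter and treated 16 h at 37 C with compound plus rosiglitazone (50 nM final). Normalized to rosiglitazone and DMSO.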

Which activation [1] does the source give for CCCCCCCCCCCC[N+](C)(C)[O-] here?
Its activation is 8.79%.

What about the outcome [2] of the same molecule?
The outcome was “inactive”.

Which activation [1] does the source give for NN(c1ccccc1)c1ccccc1 here?
The activation was -1.98%.

What about the outcome [2] of the same molecule?
The outcome was “inactive”.

With CC(C)C(=O)OCC(C)(C)C(O)C(C)C (stereo not given) as the molecule, how does the activation [1] read?
Its activation is -0.406%.

And the outcome [2]?
Its outcome is “inactive”.

Which results are given for CCCCOCCOCCOCCCC?
activation [1]: -0.244%; outcome [2]: inactive

What does the source list for CN(C)CCCCCCN(C)C?
activation [1]: -2.62%; outcome [2]: inactive; Potency [3]: inactive; Potency [4]: inactive; Potency [5]: inactive

Which results are given for ClC(Cl)Cl?
activation [1]: 0.676%; outcome [2]: inactive; Potency [6]: inactive

What does the source list for [Cu+2].[O-]c1cccc2cccnc12.[O-]c1cccc2cccnc12?
activation [1]: -9.69%; Potency [7]: inactive; activation [8]: -8.29%; activation [9]: -12.2%; max response [10]: -9.55%; Potency [11]: inactive; Potency [12]: 11.2 µM (active); Potency [13]: 31.6 µM (active); Potency [14]: inactive; outcome [15]: inactive

Which activation [1] does the source give for Nc1cccc(C(F)(F)F)c1 here?
Its activation is -1.94% and -0.257%.

And the outcome [2]?
Its outcome is “inactive”.

What about the Potency [16] of the same molecule?
Its Potency is “inactive”.

What about the activation [8] of the same molecule?
The activation was -3.34%.
